# Measured values published in publication PMC7862700, “An all-to-all approach to the identification of sequence-specific readers for epigenetic DNA modifications on cytosine”.
# How the values were obtained:
# Experiment in all cases: DAPPL (digital affinity profiling via proximity ligation, sequencing); 10 mM Tris-HCl pH 7.5, 50 mM NaCl, 1 mM DTT, 4% glycerol, room temperature, 30 min; GST-TFs on glutathione beads, 16-mer random dsDNA library, 0.1% formaldehyde crosslink after washing; high values mean tight binding
# Details in all cases: protein: recombinant; tags: N-terminal GST; dsDNA, one strand shown
# FLI1 = biological target: T1, FLI1 (Homo sapiens, UniProt Q01543 1-452)
# T1 sequence: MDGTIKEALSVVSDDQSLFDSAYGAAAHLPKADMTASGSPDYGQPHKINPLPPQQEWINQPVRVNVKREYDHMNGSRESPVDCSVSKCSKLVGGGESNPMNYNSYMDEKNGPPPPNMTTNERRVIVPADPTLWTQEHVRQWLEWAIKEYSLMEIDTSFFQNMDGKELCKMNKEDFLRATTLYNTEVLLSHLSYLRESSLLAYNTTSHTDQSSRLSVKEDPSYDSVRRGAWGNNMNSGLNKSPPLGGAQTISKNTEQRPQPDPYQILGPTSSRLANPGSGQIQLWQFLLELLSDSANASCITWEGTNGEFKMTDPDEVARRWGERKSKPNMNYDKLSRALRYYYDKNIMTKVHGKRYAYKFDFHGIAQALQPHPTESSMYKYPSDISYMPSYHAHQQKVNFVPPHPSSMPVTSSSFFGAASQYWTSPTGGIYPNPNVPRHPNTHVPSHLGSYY
# How it was run: (§1)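 Binding signal is given per hexamer as its read frequency for a factor divided by its frequency in the tag-only sample. GST-fused human transcription factors were expressed in yeast, captured on glutathione beads, barcoded with DNA and pooled with that sample, then incubated with 200 nmole of a 16-mer random double-stranded DNA library in Tris/NaCl/DTT/glycerol buffer for 30 min at room temperature. The pools were then washed, crosslinked, proximity-ligated, amplified by PCR and sequenced on an Illumina NextSeq500.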
# ELK1 = biological target: T2, ELK1 (Homo sapiens, UniProt P19419 1-428)
# T2 sequence: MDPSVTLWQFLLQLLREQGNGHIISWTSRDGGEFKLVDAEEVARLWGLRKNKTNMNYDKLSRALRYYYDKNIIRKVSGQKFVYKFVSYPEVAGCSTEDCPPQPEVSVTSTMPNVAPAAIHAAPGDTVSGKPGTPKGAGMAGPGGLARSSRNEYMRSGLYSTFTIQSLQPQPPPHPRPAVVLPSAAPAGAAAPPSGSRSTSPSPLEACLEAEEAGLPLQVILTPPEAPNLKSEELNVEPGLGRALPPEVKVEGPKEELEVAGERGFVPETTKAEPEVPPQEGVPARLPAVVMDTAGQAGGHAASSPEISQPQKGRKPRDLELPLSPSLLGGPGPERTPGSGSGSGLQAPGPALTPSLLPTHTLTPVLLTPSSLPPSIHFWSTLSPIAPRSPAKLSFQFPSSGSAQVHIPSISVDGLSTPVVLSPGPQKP
# How it was run: as §1
# GABPA = biological target: T3, GABPA (Homo sapiens, UniProt Q06546 1-454)
# T3 sequence: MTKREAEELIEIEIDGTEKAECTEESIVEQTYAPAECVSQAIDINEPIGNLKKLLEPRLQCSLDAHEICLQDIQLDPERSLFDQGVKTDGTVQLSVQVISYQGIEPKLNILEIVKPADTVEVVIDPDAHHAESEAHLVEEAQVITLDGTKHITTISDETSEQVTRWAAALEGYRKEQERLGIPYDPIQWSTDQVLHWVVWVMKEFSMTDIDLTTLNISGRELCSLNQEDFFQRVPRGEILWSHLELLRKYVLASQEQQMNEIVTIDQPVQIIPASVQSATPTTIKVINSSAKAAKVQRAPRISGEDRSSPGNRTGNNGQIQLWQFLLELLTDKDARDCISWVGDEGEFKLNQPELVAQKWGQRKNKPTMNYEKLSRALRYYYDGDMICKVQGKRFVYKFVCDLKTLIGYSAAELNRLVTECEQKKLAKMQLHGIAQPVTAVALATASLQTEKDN
# How it was run: as §1
# ERG = biological target: T4, ERG (Homo sapiens, UniProt P11308 1-479)
# T4 sequence: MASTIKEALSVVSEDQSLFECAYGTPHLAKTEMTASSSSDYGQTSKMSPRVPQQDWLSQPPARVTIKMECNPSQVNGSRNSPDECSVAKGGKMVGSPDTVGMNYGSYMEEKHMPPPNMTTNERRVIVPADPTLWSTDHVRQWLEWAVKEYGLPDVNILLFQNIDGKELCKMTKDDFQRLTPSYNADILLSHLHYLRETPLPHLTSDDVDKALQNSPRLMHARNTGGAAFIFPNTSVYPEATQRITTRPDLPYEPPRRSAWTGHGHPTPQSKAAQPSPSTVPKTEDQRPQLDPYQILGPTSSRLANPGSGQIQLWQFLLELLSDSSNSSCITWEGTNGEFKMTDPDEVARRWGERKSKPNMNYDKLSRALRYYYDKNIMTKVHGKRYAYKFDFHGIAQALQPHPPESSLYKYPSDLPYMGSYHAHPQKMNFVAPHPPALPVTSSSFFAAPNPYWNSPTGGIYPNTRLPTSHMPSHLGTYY
# How it was run: as §1
# ELF1 = ELF1 (Homo sapiens, UniProt P32519 1-619)
# Sequence of ELF1 (P32519 whole entry): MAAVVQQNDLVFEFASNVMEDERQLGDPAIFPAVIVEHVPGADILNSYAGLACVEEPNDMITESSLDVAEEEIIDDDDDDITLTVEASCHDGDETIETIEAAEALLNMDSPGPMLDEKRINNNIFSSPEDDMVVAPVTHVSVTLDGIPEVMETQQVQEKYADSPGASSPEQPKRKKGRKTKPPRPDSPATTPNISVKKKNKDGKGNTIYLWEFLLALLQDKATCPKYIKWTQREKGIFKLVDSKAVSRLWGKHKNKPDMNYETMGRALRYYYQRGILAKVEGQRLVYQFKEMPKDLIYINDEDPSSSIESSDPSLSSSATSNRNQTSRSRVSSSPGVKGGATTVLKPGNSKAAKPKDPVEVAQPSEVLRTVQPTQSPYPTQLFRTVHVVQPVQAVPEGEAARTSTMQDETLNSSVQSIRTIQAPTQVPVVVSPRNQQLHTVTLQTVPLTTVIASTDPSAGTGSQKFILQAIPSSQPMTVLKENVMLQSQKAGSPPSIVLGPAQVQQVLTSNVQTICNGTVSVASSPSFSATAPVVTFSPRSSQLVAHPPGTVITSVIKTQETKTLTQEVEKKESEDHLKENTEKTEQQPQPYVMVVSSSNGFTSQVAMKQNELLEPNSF
# How it was run: as §1
# EHF = biological target: T5, EHF (Homo sapiens, UniProt Q9NZC4 1-300)
# T5 sequence: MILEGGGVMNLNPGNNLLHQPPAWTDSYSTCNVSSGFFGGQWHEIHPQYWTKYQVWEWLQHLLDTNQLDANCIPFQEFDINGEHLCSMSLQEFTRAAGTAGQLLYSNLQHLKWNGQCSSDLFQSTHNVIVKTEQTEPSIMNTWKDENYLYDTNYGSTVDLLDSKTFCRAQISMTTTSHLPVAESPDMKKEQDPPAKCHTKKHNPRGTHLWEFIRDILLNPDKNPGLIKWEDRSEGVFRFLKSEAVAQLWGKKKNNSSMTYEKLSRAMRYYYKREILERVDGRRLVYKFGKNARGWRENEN
# How it was run: as §1
# SPI1 = SPI1 (Homo sapiens, UniProt P17947 1-270)
# How it was run: as §1
# SPIB = SPIB (Homo sapiens, UniProt Q01892 1-262)
# Sequence of SPIB (Q01892 whole entry): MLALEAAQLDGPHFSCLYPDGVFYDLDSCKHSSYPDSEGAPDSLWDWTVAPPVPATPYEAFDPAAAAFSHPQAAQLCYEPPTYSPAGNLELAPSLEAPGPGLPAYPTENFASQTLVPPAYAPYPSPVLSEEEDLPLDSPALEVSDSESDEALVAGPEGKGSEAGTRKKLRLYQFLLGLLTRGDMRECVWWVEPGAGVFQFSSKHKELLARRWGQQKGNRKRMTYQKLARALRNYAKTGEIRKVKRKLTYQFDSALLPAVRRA
# How it was run: as §1
# ELK3 = biological target: T6, ELK3 (Homo sapiens, UniProt P41970 1-407)
# T6 sequence: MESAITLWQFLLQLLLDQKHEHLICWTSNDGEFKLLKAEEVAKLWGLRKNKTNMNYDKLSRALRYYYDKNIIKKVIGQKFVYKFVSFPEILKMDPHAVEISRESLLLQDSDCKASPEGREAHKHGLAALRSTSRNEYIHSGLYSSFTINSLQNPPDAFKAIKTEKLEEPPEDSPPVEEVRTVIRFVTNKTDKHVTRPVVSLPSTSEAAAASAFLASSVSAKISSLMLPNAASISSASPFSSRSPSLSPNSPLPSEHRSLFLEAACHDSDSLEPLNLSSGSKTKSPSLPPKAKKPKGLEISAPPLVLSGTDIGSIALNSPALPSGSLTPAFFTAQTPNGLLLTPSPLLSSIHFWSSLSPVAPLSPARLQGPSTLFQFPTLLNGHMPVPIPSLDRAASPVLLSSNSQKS
# How it was run: as §1
# FEV = biological target: T7, FEV (Homo sapiens, UniProt Q99581 1-238)
# T7 sequence: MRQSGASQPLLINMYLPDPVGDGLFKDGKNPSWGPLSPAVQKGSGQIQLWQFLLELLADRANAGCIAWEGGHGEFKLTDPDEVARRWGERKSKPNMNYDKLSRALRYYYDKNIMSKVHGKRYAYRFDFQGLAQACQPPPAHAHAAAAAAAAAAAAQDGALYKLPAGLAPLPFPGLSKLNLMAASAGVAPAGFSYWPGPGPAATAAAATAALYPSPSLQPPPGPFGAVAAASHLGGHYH
# How it was run: as §1
# ETV5 = ETV5 (Homo sapiens, UniProt P41161 1-510)
# Sequence of ETV5 (P41161 whole entry): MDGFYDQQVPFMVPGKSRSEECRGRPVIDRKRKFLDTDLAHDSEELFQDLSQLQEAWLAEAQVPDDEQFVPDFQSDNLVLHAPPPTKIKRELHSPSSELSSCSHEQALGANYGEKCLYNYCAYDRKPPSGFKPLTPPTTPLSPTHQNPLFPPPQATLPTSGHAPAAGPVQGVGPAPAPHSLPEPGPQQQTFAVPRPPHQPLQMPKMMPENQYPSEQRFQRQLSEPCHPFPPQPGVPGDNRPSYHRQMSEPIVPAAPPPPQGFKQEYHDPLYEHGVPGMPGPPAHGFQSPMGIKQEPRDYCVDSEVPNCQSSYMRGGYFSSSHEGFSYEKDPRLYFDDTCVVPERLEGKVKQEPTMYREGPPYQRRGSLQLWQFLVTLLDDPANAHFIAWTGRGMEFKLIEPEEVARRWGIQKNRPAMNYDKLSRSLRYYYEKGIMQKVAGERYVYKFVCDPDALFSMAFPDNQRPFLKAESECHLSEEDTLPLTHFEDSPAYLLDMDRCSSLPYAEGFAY
# How it was run: as §1
# SPIC = biological target: T8, SPIC (Homo sapiens, UniProt Q8N5J4 1-248)
# T8 sequence: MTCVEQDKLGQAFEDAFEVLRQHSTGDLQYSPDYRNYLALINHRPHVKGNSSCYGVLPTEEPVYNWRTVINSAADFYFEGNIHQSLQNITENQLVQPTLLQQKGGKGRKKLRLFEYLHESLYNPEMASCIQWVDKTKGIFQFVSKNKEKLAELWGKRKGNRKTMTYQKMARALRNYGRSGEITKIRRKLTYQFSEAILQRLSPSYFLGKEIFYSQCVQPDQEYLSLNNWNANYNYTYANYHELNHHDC
# How it was run: as §1
# ELF4 = ELF4 (Homo sapiens, UniProt Q99607 1-663)
# Sequence of ELF4 (Q99607 whole entry): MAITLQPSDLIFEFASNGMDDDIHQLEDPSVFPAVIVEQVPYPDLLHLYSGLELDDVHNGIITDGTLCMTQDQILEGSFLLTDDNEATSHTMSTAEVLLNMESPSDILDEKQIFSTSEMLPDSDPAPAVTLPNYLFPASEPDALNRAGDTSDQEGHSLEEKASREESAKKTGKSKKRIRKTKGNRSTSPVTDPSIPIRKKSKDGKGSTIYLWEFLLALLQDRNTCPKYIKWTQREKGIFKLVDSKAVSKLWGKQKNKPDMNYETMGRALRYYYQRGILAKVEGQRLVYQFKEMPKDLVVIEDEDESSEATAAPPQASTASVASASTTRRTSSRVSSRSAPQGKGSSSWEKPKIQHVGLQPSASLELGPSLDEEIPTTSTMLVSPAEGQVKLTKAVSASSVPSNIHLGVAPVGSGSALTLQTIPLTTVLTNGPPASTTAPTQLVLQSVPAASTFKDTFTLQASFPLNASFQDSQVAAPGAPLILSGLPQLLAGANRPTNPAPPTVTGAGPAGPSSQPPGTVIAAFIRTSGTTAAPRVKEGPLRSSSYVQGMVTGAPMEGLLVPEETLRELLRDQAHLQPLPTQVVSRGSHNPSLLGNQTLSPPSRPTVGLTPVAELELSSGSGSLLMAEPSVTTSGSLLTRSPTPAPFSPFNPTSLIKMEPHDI
# How it was run: as §1
# ETV1 = ETV1 (Homo sapiens, UniProt P50549 1-477)
# Sequence of ETV1 (P50549 whole entry): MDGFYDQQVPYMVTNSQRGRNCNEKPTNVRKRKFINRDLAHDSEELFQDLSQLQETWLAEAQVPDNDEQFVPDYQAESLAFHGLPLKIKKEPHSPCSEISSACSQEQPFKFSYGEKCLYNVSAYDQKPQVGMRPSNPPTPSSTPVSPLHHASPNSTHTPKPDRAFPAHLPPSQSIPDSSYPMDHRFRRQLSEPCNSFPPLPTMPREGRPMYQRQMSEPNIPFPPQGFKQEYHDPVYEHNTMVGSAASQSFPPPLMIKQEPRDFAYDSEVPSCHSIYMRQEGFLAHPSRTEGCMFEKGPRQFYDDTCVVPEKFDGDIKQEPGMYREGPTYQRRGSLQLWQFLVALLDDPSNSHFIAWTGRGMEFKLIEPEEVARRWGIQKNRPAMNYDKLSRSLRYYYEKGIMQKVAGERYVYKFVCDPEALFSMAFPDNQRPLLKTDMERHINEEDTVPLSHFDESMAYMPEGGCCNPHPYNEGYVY
# How it was run: as §1
# ERF = biological target: T9, ERF (Homo sapiens, UniProt P50548 1-548)
# T9 sequence: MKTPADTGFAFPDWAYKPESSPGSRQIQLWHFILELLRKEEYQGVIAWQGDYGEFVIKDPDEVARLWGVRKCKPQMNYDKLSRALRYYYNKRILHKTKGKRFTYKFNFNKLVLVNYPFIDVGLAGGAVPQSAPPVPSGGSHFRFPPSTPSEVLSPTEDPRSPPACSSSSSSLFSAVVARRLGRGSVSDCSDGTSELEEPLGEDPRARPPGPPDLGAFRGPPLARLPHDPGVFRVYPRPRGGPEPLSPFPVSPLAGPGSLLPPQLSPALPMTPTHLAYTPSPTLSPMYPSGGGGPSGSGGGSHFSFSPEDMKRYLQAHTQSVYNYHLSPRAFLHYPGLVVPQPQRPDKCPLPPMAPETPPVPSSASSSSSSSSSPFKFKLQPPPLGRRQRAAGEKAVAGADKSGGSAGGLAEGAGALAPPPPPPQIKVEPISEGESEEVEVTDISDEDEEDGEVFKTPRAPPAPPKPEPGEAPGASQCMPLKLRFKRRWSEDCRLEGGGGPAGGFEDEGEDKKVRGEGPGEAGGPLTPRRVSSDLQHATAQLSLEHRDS
# How it was run: as §1
# ETV3L = biological target: T10, ETV3L (Homo sapiens, UniProt Q6ZN32 1-361)
# T10 sequence: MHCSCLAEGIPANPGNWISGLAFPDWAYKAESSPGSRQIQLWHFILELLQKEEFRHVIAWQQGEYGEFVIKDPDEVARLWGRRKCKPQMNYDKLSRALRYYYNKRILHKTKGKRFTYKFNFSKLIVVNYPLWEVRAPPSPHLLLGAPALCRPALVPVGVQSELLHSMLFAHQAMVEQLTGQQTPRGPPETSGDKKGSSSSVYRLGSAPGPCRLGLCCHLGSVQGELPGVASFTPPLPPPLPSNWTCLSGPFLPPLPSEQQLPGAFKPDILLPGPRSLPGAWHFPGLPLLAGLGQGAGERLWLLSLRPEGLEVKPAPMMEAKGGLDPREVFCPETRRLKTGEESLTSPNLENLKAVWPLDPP
# How it was run: as §1
# ETS2 = biological target: T11, ETS2 (Homo sapiens, UniProt P15036 1-469)
# T11 sequence: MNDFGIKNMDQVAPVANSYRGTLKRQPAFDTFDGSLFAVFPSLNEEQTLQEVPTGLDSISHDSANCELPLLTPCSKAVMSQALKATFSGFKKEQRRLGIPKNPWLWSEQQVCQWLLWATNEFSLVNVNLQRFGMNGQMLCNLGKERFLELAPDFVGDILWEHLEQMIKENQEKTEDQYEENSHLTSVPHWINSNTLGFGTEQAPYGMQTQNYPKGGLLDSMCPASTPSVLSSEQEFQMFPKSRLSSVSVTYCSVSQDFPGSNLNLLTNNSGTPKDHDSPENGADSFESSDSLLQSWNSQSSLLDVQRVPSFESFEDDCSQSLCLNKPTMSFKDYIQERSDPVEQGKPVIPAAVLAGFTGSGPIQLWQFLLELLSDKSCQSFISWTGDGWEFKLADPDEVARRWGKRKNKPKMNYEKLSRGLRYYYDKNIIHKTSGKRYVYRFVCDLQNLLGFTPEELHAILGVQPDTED
# How it was run: as §1
# ETV3 = biological target: T12, ETV3 (Homo sapiens, UniProt P41162-2 1-143)
# T12 sequence: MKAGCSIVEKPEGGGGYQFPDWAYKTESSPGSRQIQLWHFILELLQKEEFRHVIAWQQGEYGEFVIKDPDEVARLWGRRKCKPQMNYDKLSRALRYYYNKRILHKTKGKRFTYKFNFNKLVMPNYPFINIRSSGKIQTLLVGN
# How it was run: as §1
# ETV6 = ETV6 (Homo sapiens, UniProt P41212 1-452)
# Sequence of ETV6 (P41212 whole entry): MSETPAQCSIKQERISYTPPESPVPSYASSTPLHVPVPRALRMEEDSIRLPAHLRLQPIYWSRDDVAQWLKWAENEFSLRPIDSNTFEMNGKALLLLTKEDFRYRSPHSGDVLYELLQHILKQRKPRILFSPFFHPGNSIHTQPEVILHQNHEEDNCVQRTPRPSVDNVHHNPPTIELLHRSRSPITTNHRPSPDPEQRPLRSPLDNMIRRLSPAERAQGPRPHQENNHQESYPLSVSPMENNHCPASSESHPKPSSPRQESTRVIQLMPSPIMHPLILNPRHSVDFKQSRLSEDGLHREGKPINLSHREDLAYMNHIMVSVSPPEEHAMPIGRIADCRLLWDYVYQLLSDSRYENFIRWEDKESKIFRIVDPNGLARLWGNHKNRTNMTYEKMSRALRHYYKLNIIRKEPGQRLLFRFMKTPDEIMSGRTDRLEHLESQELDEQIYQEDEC
# How it was run: as §1
sequence,measurement,setting,value
CGATGT,binding signal,FLI1,"1.1 fold enrichment (6-mer frequency, TF over GST control)"
same,binding signal,ELK1,"1.07 fold enrichment (6-mer frequency, TF over GST control)"
same,binding signal,GABPA,"1.08 fold enrichment (6-mer frequency, TF over GST control)"
same,binding signal,ERG,"1.08 fold enrichment (6-mer frequency, TF over GST control)"
same,binding signal,ELF1,"1.03 fold enrichment (6-mer frequency, TF over GST control)"
same,binding signal,EHF,"1.11 fold enrichment (6-mer frequency, TF over GST control)"
same,binding signal,SPI1,"1.15 fold enrichment (6-mer frequency, TF over GST control)"
same,binding signal,SPIB,"1.08 fold enrichment (6-mer frequency, TF over GST control)"
same,binding signal,ELK3,"1.04 fold enrichment (6-mer frequency, TF over GST control)"
same,binding signal,FEV,"1.06 fold enrichment (6-mer frequency, TF over GST control)"
same,binding signal,ETV5,"1.1 fold enrichment (6-mer frequency, TF over GST control)"
same,binding signal,SPIC,"1.07 fold enrichment (6-mer frequency, TF over GST control)"
same,binding signal,ELF4,"1.04 fold enrichment (6-mer frequency, TF over GST control)"
same,binding signal,ETV1,"1.1 fold enrichment (6-mer frequency, TF over GST control)"
same,binding signal,ERF,"1.16 fold enrichment (6-mer frequency, TF over GST control)"
same,binding signal,ETV3L,"1.09 fold enrichment (6-mer frequency, TF over GST control)"
same,binding signal,ETS2,"1.12 fold enrichment (6-mer frequency, TF over GST control)"
same,binding signal,ETV3,"1.19 fold enrichment (6-mer frequency, TF over GST control)"
same,binding signal,ETV6,"1.03 fold enrichment (6-mer frequency, TF over GST control)"
